Counter-ions that a name gives are not always drawn. Unmarked numbers belong to inactive results.
These compounds were tested on NCI-H1688 (assay: inhibition of cell viability relative to untreated control (fraction); higher = stronger growth inhibition, active = 0.5 or more). Details: 30 µM; 24 h.
Summary of the method: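 NCI-H1688 small cell lung cancer cells were plated in 96-well plates at 3 × 10^3 cells/well, and 24 h later they were exposed to a natural compound library (TargetMol) at 30 µM for 24 h at 37°C with 5% CO2. Viability was measured in triplicate using Cell Counting Kit-8, read as absorbance at 450 nm. Inhibition of cell viability is given as a fraction, calculated from viability normalised to untreated cells.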

Row | Compound | inhibition of cell viability
1 | NC[C@@H]1O[C@H](O[C@H]2[C@@H](O)[C@H](O[C@@H]3[C@@H](O)[C@H](N)C[C@H](N)[C@H]3O[C@H]3O[C@H](CO)[C@@H](O)[C@H](O)[C@H]3N)O[C@@H]2CO)[C@H](N)[C@@H](O)[C@@H]1O [Paromomycin Sulfate] | -0.0298
2 | C[C@@H]1O[C@@H](OC[C@H]2O[C@@H](Oc3c(-c4ccc(O)c(O)c4)oc4cc(O)cc(O)c4c3=O)[C@H](O)[C@@H](O)[C@@H]2O)[C@H](O)[C@H](O)[C@H]1O [Rutin] | 0.272
3 | COc1ccc2cc1Oc1ccc(cc1)C[C@H]1c3cc(c(OC)cc3CCN1C)Oc1c(OC)c(OC)cc3c1[C@H](C2)N(C)CC3 [Tetrandrine] | 1.01 (active)
4 | COC(=O)[C@@H]1[C@H]2C[C@H]3c4[nH]c5ccccc5c4CCN3C[C@@H]2CC[C@@H]1O [Yohimbine hydrochloride] | 0.0994
5 | CCc1c2c(nc3ccc(OC(=O)N4CCC(N5CCCCC5)CC4)cc13)-c1cc3c(c(=O)n1C2)COC(=O)[C@]3(O)CC [Irinotecan hydrochloride trihydrate] | 0.311
6 | C=C1C[C@@]23CC[C@H]4[C@@](C)(CCC[C@@]4(C)C(=O)O[C@@H]4O[C@H](CO)[C@@H](O)[C@H](O)[C@H]4O)[C@@H]2CC[C@]1(O[C@@H]1O[C@H](CO)[C@@H](O)[C@H](O)[C@H]1O[C@@H]1O[C@H](CO)[C@@H](O)[C@H](O)[C@H]1O)C3 [Stevioside] | -0.031
7 | O=c1[nH]cnc2nc[nH]c12 [6-Hydroxypurine] | -0.00202
8 | COc1ccc([C@@H]2CC(=O)c3c(O)cc(O[C@@H]4O[C@H](CO[C@@H]5O[C@@H](C)[C@H](O)[C@@H](O)[C@H]5O)[C@@H](O)[C@H](O)[C@H]4O)cc3O2)cc1O [Hesperidin] | 0.0198
9 | O=c1cc[nH]c(=O)[nH]1 [Uracil] | -0.231
10 | CC[C@@H]1C(=O)OC[C@@H]1Cc1cncn1C [(+)-Pilocarpine hydrochloride] | 0.197
11 | COc1cc([C@@H]2c3cc4c(cc3[C@@H](O[C@@H]3O[C@@H]5CO[C@@H](C)O[C@H]5[C@H](O)[C@H]3O)[C@H]3COC(=O)[C@H]23)OCO4)cc(OC)c1O [Etoposide] | 0.664 (active)
12 | Oc1ccc(/C=C/c2cc(O)cc(O)c2)cc1 [Resveratrol] | 0.49
13 | C=CCc1ccc(O)c(-c2ccc(O)c(CC=C)c2)c1 [Honokiol] | 0.844 (active)
14 | COc1ccc2cc1Oc1ccc(cc1)C[C@H]1c3c(cc4c(c3Oc3cc5c(cc3OC)CCN(C)[C@@H]5C2)OCO4)CCN1C [Cepharanthine] | 1.01 (active)
15 | Cc1ncc(CSSCc2cnc(C)c(O)c2CO)c(CO)c1O [Pyrithioxin] | 0.0153

From the supplement of paper PMC11634586
